What all share (test): Euclidean distance of Cell Painting phenotypic profile (signed KS, 77 features) to DMSO centroid (dimensionless distance); 5 or 10 uM (library dependent); higher = stronger phenotypic change vs DMSO (phenoactivity)
What all share (details): 48 h

The test system of one assay is 786-O. An outline of the steps: (§1)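 Five cancer lines and a healthy fibroblast line received library compounds at 10 or 5 uM (library-dependent, 0.1% DMSO final) for 48 h. Stained cells were imaged confocally at 20X (9 fields/well). Harmony extracted 77 features, each scored as a signed Kolmogorov-Smirnov statistic against same-plate vehicle wells. Profiles were plate-position corrected, correlation-weighted and replicate-averaged at the top dose. Phenoactivity is the Euclidean distance from each profile to the median vehicle profile.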

The subject of a further assay is A549. An outline of the steps: as §1
Another assay deals with DU145. An outline of the steps:
as §1

The test system of another assay is FB. An outline of the steps: as §1
The next assay concerns HEPG2. An outline of the steps: as §1
A further assay relates to OVCAR4. An outline of the steps:
as §1

Structures can show the parent of a compound that is named as a salt.

Regarding `CCc1ccc(OCc2ccccc2C(=O)Nc2ccc3nc(C)cc(N)c3c2)cc1`, the Euclidean distance amounted to 4.35 in the assay with 786-O; 4.14 in the assay on A549; 3.63 in the assay with DU145; 5.25 with FB; 5.11 in the assay with HEPG2; 4.53 in the assay on OVCAR4.
For `COc1cc(C)c(/C=C/C(C)=C/C=C/C(C)=C/C(=O)O)c(C)c1C` [Acitretin], the Euclidean distance stood at 1.13 in the assay on 786-O; 0.972 in the assay with A549; 0.881 with DU145; 2.31 in the assay on FB; 1.39 in the assay on HEPG2; 1.13 in the assay on OVCAR4.
With `CN(C)c1cc(CNCC(C)(C)C)c(O)c2c1C[C@H]1C[C@H]3[C@H](N(C)C)C(O)=C(C(N)=O)C(=O)[C@@]3(O)C(O)=C1C2=O` [Omadacycline tosylate], the Euclidean distance in the assay with 786-O came out at 1.25; in the assay with A549, 0.879; in the assay with DU145 it was 1.21; with FB, 1.14; in the assay on HEPG2 it was 0.757; in the assay on OVCAR4 it was 1.46.
As to `CCOc1ccc(Cc2cc([C@@H]3O[C@H](SC)[C@@H](O)[C@H](O)[C@H]3O)ccc2Cl)cc1` [Sotagliflozin (LX4211)], the Euclidean distance was determined as 1.32 in the assay on 786-O; 1.07 with A549; 1.9 in the assay with DU145; 0.889 with FB; 0.553 with HEPG2; 0.781 in the assay with OVCAR4.
With `C[N+]1(C)CCC(=C(c2ccccc2)c2ccccc2)CC1` [Diphemanil Methylsulfate], the Euclidean distance in the assay on 786-O was determined as 1.08; with A549, 0.915; with DU145 it was 1.02; with FB, 0.946; in the assay on HEPG2 it was 0.465; in the assay on OVCAR4 it was 1.83.
`CCCN(CCC)C(=O)C1=Cc2ccc(-c3ccc(C(=O)N4CCCC4)cc3)cc2N=C(N)C1` [Motolimod (VTX-2337)]: the Euclidean distance was 1.67 with 786-O; 2.04 in the assay with A549; 1.35 in the assay with DU145; 1.27 in the assay with FB; 2.18 in the assay on HEPG2; 2.2 in the assay with OVCAR4.
Consider `CC1Cc2ccccc2N1NC(=O)c1ccc(Cl)c(S(N)(=O)=O)c1` (stereo not drawn) [Indapamide], for which the Euclidean distance turned out to be 0.856 with 786-O; 0.679 in the assay with A549; 1.26 with DU145; 0.772 in the assay on FB; 1.91 in the assay on HEPG2; 1.41 in the assay on OVCAR4.
For `O=C1CN(/N=C/c2ccc([N+](=O)[O-])o2)C(=O)N1` [Nitrofurantoin], the Euclidean distance in the assay with 786-O came out at 1.11; with A549, 0.86; in the assay on DU145, 1.02; in the assay with FB, 0.744; with HEPG2 it was 0.699; with OVCAR4, 0.831.
As for `Nc1ncc2ncn(CC3(OCP(=O)(O)O)CC3)c2n1` [Besifovir], the Euclidean distance with 786-O was 1.03; with A549, 0.329; with DU145 it was 1.01; with FB it was 1.2; in the assay with HEPG2, 0.716; in the assay on OVCAR4, 0.915.
For the molecule `Cn1cnc2c(F)c(Nc3ccc(Br)cc3Cl)c(C(=O)NOCCO)cc21` [Selumetinib (AZD6244)], the Euclidean distance in the assay on 786-O came to 2.23; in the assay with A549, 2.67; with DU145, 2.91; with FB, 2.95; with HEPG2, 1.72; in the assay with OVCAR4, 2.19.
In the case of `CN1CCN(c2cccc(Nc3nc4c(-c5ccc(S(C)(=O)=O)cc5)cccn4n3)c2)CC1`, the Euclidean distance with 786-O came out at 1.38; with A549, 1.14; in the assay on DU145, 1.07; with FB it was 1.26; in the assay with HEPG2, 0.565; with OVCAR4, 1.25.
Consider `Nc1ccn(C[C@@H](CO)OCP(=O)(O)O)c(=O)n1` [Cidofovir], for which the Euclidean distance in the assay with 786-O is 1.22; in the assay with A549, 1.39; in the assay on DU145, 1.14; in the assay on FB it was 0.855; with HEPG2, 0.834; with OVCAR4 it was 1.26.
`Cn1cc(CNCC2CCN(c3ncc(C(=O)NO)cn3)CC2)c2ccccc21`: the Euclidean distance was determined as 2.78 in the assay with 786-O; 4.19 with A549; 3.88 in the assay on DU145; 3.5 with FB; 4.44 with HEPG2; 3.65 with OVCAR4.
As for `C/C(O)=C(\C#N)C(=O)Nc1ccc(C(F)(F)F)cc1` [Teriflunomide], the Euclidean distance in the assay on 786-O was 0.702; in the assay with A549, 0.732; in the assay with DU145, 0.988; in the assay on FB, 1.1; in the assay with HEPG2, 0.844; in the assay with OVCAR4, 2.02.
Consider `CC[C@H]1OC(=O)C[C@@H](O)[C@H](C)[C@@H](O[C@@H]2O[C@H](C)[C@@H](O)[C@H](N(C)C)[C@H]2O)[C@@H](CCN2C[C@H](C)C[C@H](C)C2)C[C@@H](C)C(=O)/C=C/C(C)=C/[C@@H]1CO[C@@H]1O[C@H](C)[C@@H](O)[C@@H](OC)[C@H]1OC` [Tilmicosin], for which the Euclidean distance in the assay on 786-O turned out to be 0.767; with A549, 0.579; in the assay with DU145, 0.777; with FB, 0.841; with HEPG2, 1.09; in the assay with OVCAR4, 0.801.
As for `COc1cc2c(cc1OC)[C@@H](Cc1cc(OC)c(OC)c(OC)c1)[N+](C)(CCCOC(=O)CC/C=C/CCC(=O)OCCC[N+]1(C)CCc3cc(OC)c(OC)cc3[C@H]1Cc1cc(OC)c(OC)c(OC)c1)CC2` (stereo partly drawn) [Mivacurium chloride], the Euclidean distance with 786-O was determined as 0.861; with A549, 1; in the assay on DU145 it was 0.929; with FB, 1.3; in the assay on HEPG2 it was 0.442; in the assay on OVCAR4, 1.25.
Take `O=C(C=Cc1ccccc1)NC(NC(=S)Nc1ccc(Cl)cc1)C(Cl)(Cl)Cl` (stereo not drawn): the Euclidean distance in the assay on 786-O was 1.51; in the assay with A549, 2.16; in the assay on DU145, 1.33; in the assay with FB it was 1.53; with HEPG2, 2.23; in the assay on OVCAR4 it was 1.08.
In the case of `CC(N/C(=N\C#N)Nc1ccncc1)C(C)(C)C` (stereo not drawn) [Pinacidil], the Euclidean distance was determined as 1.01 in the assay with 786-O; 0.907 in the assay with A549; 2.42 with DU145; 1.15 with FB; 0.55 in the assay on HEPG2; 1.54 with OVCAR4.
`c1ccc(NCc2ccc(CNc3ccccn3)cc2)nc1`: the Euclidean distance with 786-O was determined as 0.787; with A549, 1.08; in the assay on DU145, 0.956; in the assay on FB, 1.09; in the assay on HEPG2, 0.936; in the assay on OVCAR4, 1.15.
For the molecule `C=C1C[C@@]2(O)O[C@@]3(C[C@H]2C(C)C)[C@@H](C)CC[C@@H]13` [Curcumol], the Euclidean distance with 786-O was 1.06; with A549 it was 1.43; in the assay with DU145, 0.943; in the assay with FB, 1.3; with HEPG2, 0.814; in the assay with OVCAR4, 1.43.
On to `C[C@@H]1O[C@@H]1P(=O)(O)O` [Fosfomycin Disodium], for which the Euclidean distance with 786-O came out at 1.44; in the assay on A549 it was 0.52; in the assay with DU145, 0.647; in the assay on FB, 0.793; with HEPG2 it was 0.716; in the assay on OVCAR4, 0.92.
For `CC1(C)S[C@@H]2[C@H](NC(=O)[C@H](N)c3ccc(O)cc3)C(=O)N2[C@H]1C(=O)O` [Amoxicillin Sodium], the Euclidean distance in the assay with 786-O is 1.03; with A549, 1.17; with DU145, 1.56; in the assay on FB, 1.06; in the assay on HEPG2, 1.08; in the assay with OVCAR4, 1.78.
For `CC1(C)S[C@@H]2[C@H](NC(=O)Cc3ccccc3)C(=O)N2[C@H]1C(=O)O` [Benzylpenicillin potassium], the Euclidean distance stood at 1.15 with 786-O; 0.89 in the assay on A549; 1.18 in the assay on DU145; 0.93 with FB; 0.711 with HEPG2; 1.48 in the assay on OVCAR4.

The record behind these values is the supplement of paper PMC10127200.
